In the supplement of paper PMC3334620:
Over roughly 33,000 sequences, “E-score (-0.5 to 0.5)” has its median near -0.035; the highest 2% begin near 0.34. The list comes from a sample in which the highest values are over-represented; it also holds similar and randomly drawn sequences.

target: T1, Mot3 (UniProt P54785); assay: PBM E-score (8-mer binding enrichment) (E-score (-0.5 to 0.5)); higher = stronger / more preferred TF binding; conditions: protein concentration: 200 nM; construct: GST-full length
T1 sequence: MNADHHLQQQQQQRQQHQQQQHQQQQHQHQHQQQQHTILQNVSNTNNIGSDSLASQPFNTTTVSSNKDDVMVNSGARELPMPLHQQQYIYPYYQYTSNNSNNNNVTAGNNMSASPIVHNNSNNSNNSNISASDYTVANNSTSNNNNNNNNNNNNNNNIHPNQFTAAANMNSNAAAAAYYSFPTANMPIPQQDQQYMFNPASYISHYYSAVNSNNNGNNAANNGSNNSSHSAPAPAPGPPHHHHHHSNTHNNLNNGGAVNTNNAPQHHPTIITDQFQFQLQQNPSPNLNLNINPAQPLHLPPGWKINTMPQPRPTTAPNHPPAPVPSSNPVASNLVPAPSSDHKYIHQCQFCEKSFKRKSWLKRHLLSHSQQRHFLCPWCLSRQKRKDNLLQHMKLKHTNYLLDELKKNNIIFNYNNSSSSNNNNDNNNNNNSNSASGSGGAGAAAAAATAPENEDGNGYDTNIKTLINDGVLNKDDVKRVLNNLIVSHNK
Description: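 Universal 'all 10-mer' protein binding microarrays (Agilent AMADID 015681) probed with GST-tagged S. cerevisiae TFs (full-length or DBD) made by in vitro transcription/translation (PURExpress), about 100-200 nM. Bound TF was detected with fluorescent anti-GST. Each ungapped 8-mer (which stands for itself and its reverse complement) is scored by the PBM enrichment score (E-score), a modified Wilcoxon-Mann-Whitney statistic from -0.5 to +0.5, computed with the Universal PBM Analysis Suite. Scale: above 0.35 generally sequence-specific binding.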

Sequence	PBM E-score
CCCACTGC	-0.32
AAGCAAGC	-0.162
TATGTACA	0.353
GGGCATAC	-0.186
AATAGGAT	-0.00596
GACATGAC	0.175
ATTATGTA	0.339
CGGAACTA	-0.265
GTGAGGAA	-0.106
ACTATGTG	0.0709
GCCGTGCC	0.346
AGTGCCTC	0.405
ATATTGGA	0.0164
ACACGGGC	0.259
TTCGGCAA	0.0952
CCACGGTC	-0.385
AAAGGAAG	0.059
GATGTGTA	0.347
ACAGGAGA	-0.0281
GGGTACGA	-0.148
CTCGATAC	0.24
CGGAAAAA	0.0869

Sequence	PBM E-score
CCGTGTAA	0.403
GTGCGTAA	0.356
ACCCCTTC	0.129
ACACGCTG	0.256
CAAGGATG	0.121
GGACGCTA	-0.206
GGAGGAAA	0.0847
CCAAGGCA	0.458
AGTACACC	0.052
CAGGCTCG	0.342
AGCAGGAA	0.395
CGAGGCAC	0.411
AAACTGCA	-0.0533
CGACAGTA	-0.196
GTGCATAA	0.084
ACACCTAA	0.168
AACATGTC	0.296
TATAGGAA	0.412
ACGGTGCC	0.343
AGGAGGGG	-0.156
GGTTTTAC	0.154
CCGACCAC	-0.189

Sequence	PBM E-score
GTGCCCCA	-0.248
CGTGTACC	0.277
AATAGCCA	-0.0713
ACAACTAA	0.183
GTGCCCAA	0.392
CAAAGCAG	0.05
AACCAGCT	0.0762
ATGTAACG	0.268
GCTACAGC	-0.167
AAGACCGC	-0.139
ACGTAATA	0.35
AAGGATCA	0.0089
CCCCATAC	0.00082
TGGTACAA	0.0168
ATTTCCTA	0.371
AACAGAAG	0.0357
CCTAGGAA	0.018
CTTACAGC	0.00061
ATGCCTAA	0.278
ACTCCAAG	-0.0115
GCAGGTAC	0.452
AGGTGTAA	0.26

Sequence	PBM E-score
AGTACATC	0.166
GCATGTTA	0.385
ATGTAAAA	0.415
GACTCCTA	-0.00028
ATCGGCGG	-0.342
ACGCTTCC	-0.0948
AAGGCAAT	0.479
CGGCAAAC	-0.217
AAGGCAGG	0.231
GGAGAAAA	-0.133
CAAACGCC	-0.143
AAGTGTAT	0.117
ATGTAGAA	0.359
CTAAGGTA	0.226
CCTAGAAA	0.0447
GGTGGGCA	0.0151
CCAACACG	0.299
AGCGTGAT	-0.153
ACATCGGG	-0.13
GACGCAAC	-0.0695
